# Screens deposited in PubChem by National Center for Advancing Translational Sciences (NCATS).
# Shiga inhibitor: inhibitors of Shiga toxin in Vero cells; AID 2315; inhibition, % at 38.7 µM; Vero cells, Shiga toxin protein synthesis inhibition reporter; 290,000 compounds, 9.2% hits; in the data active means inhibition mostly above about 28%, no sharp cut-off; inactive means mostly below about 43%; further: 0% is about no effect
# Cycloheximide cs: counter-screen for Shiga toxin inhibitors: cycloheximide protein synthesis inhibition | 300,000 compounds, 12% hits | max response, % | AID 2314 | cell reporter, cycloheximide protein synthesis inhibition counterscreen; in the data active means max response mostly above about 13%, no sharp cut-off; inactive means mostly below about 14%; further: read at 38.3 µM for the half of the compounds with a filed dose; 0% is about no effect
# SARS PLP yeast: SARS-CoV PLP inhibition in yeast | Potency, µM (doses to about 32.9 µM), without a hit: top-dose activity, positive = growth rescue, actives largely listed as activators | 330,000 compounds, 0.19% hits | S. cerevisiae expressing SARS-CoV PLpro, growth rescue | AID 485353; further: potency means the concentration at half of the fitted maximal effect; 0% is about no effect; nearly all actives have a fitted effect of over 55% in size
# NS1 function inh: inhibitors of influenza NS1 protein function; Potency, µM (doses to about 46.1 µM), without a hit: at the top dose activity, positive = more growth; AID 2326; 270,000 compounds, 0.4% hits; further: potency means the concentration at half of the fitted maximal effect; actives are rising curves; nearly all actives have a fitted effect of over 50% in size
#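 In this qHTS, NS1 from influenza A is expressed in budding yeast, where it slows growth. Cells are switched from glucose to 2% galactose medium (pH 6.0, -URA), treated with compound, and growth recovery is read at OD600.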
# Starred values were filed as active, the others as inactive; ? = inconclusive; / = no result shown; + = active, no number; [ ] = another dose, or the depositor's remark. A selection: hits, their analogues and other compounds. The true share with any hit is near 12%. Unless noted, the call rests on the fitted dose curve.
SMILES,Shiga inhibitor,Cycloheximide cs,SARS PLP yeast,NS1 function inh
COc1cc(OC)nc(NC(=O)CSc2nc3ccccc3[nH]2)n1,11.5,13.3,-4.7%,-6.2%
COc1ccc(C2=NOC(CNC(N)=S)C2)cc1 (stereo not drawn),57.2*,35.8*,-3.4%,/
COC(=O)c1c(-c2cccnc2)csc1NC(=O)c1ccc2c(c1)OCO2,69.9*,37.2*,0.6%,10.7%
Cc1ccc2[nH]c(=O)c(CN(CCc3ccccc3)C(c3nnnn3Cc3ccco3)C(C)C)cc2c1 (stereo not drawn),39.9*,15.4,-1.4%,?
O=C(Nc1nccs1)C(Br)C(Br)c1ccccc1 (stereo not drawn),68.6*,33.7*,-7.4%,-2.7%
C/C(=N/NC(=O)c1cc(C2CC2)[nH]n1)c1cccs1,5.1,24.8*,-5.8%,-5.4%
Cc1ccc(C(=O)Nc2ncc(C)s2)s1,42.1,17.3*,-2.8%,-11.0%
COc1ccc(NC(=O)/C(=C/c2ccc3c(c2)OCO3)NC(C)=O)cc1,+,72.5*,8.8%,13.3%
CC(C)C[C@H](NC(=O)C1CCN(S(=O)(=O)c2ccccc2)CC1)C(=O)NCc1cccnc1,1.9,-4.5,-0.7%,-7.3%
CCN1CCN(c2cc(C)c3cc(NC(=O)CCC(=O)N4CCN(c5ccccc5)CC4)ccc3n2)CC1,-5.9,11.2,3.5%,-8.0%
COc1cccc(CN(C)Cc2cc(=O)oc3c(C)c(C)ccc23)c1,3.0,16.4*,-1.1%,-15.7%
CCc1ccc(C(=O)Nc2cc(C)ccc2F)s1,104.8*,70.2*,-2.9%,20.8%
Cc1ccc(OCCN2C(=O)CSC2=O)cc1,20.1,22.4*,-1.9%,3.3%
Cc1ccc(C(=O)CC(=O)c2ccccc2)cc1,66.3*,48.4*,?,-33.4%
CCOc1ccccc1NC(=O)COC(=O)c1cnc(C)cn1,/,/,5.2%,/
O=C(O)c1ccn2c(C(=O)c3ccc(Cl)cc3)c(-c3ccccc3)cc2c1,-6.0,-2.3,-3.1%,-6.0%
Cc1ccc(S(=O)(=O)N2CCOCC2)cc1NC(=O)COC(=O)c1cnc(Cl)c(Cl)c1,/,/,0.5%,/
O=C(Nc1ccc(Br)cc1C(=O)O)c1ccc2c(c1)C(=O)N(Cc1ccccc1)C2=O,36.1*,34.0*,-4.5%,-2.4%
O=C(O)c1cc2c(s1)-c1ccccc1OC2,17.7,8.1,1.8%,-192.5%
COc1ccccc1NC(=O)N1CCC(NC(=O)C2CCCCC2)CC1,10.1,-7.4,0.0%,-5.1%
Cc1cc(Oc2ccc(=O)n(C)n2)nc(SCCOc2ccccc2)n1,15.6,-0.9,6.8%,-0.3%
COc1ccc(C2CC(=O)C(C=NCCN3CCN(C(=S)Nc4ccccc4)CC3)=C(O)C2)cc1OC (stereo not drawn),17.8,-5.0,-0.3%,/
CCOC(=O)CSc1nc2cc3c(cc2cc1C#N)OCO3,182.0*,26.7,3.6%,?
CCN1C(=O)[C@H]2[C@@H](c3ccc(-c4ccc(OC)cc4)cc3)N3CCCC[C@@]3(C(=O)OC)[C@H]2C1=O,/,/,-4.9%,/
CCCC(=O)Nc1nc(-c2ccc3c(c2)OCCO3)cs1,92.9*,40.0*,-12.3%,-14.1%
SMILES,Shiga inhibitor,Cycloheximide cs,SARS PLP yeast,NS1 function inh
O=c1cc(O)c(-c2ccccc2Cl)c(Cl)[nH]1,-5.0,-2.0,2.7%[6.58 µM],10.0%
Cc1c(O)ccc2c(CN(C)Cc3ccccc3)cc(=O)oc12,44.0,11.6,-1.0%,-5.7%
O=C(CC(SCCO)c1ccc([N+](=O)[O-])cc1)c1ccco1 (stereo not drawn),-1.8,13.2,11.3%,-17.2%
Cc1ccc(NC2=C(Cl)C(=O)N(C3CCCCC3)C2=O)cc1,-5.6,0.4,1.2%,7.3%
COc1cccc(CN(C)C(=O)CSc2nc3ccccc3[nH]2)c1OC,45.9*,26.4*,-0.5%,-4.6%
Cc1ccc(S(=O)(=O)N(CC(=O)NCc2ccccc2Cl)C(=O)N2CCN(C)CC2)cc1,/,/,1.1%,/
Cc1nc2c(=O)n(C)c(=O)nc-2n(C)n1,-2.7,-10.9,-62.3%,-42.6%
N#C/C(=C\c1ccc(C#N)cc1)C(=O)N1CCCC1,-17.3,-0.6,1.2%,/
C=C1C(=O)O[C@H]2C[C@@H](C)[C@@H]3C=CC(=O)[C@@]3(C)C[C@H]12,46.7*,40.2*,-1.1%,-3.0%
O=S(=O)(CCSc1nc2ccccc2s1)c1nc2ccccc2s1,14.7,14.5,-59.7%,-6.6%
COc1ccccc1N=C(C)C1=C(O)CSC1=O,33.4,7.9,-13.4%,0.6%
CCOC(=O)c1sc2nc3n(c(=O)c2c1C)CCC3,20.0,-2.6,23.4%,-13.4%
C=C1CC(C(=O)N/N=C/c2ccccc2)C1,41.2*,40.0*,3.0%,-8.6%
O=C(Nc1cccc(S(=O)(=O)N2CCCC2)c1)c1ccco1,/,/,-9.9%,/
O=C(NC1CC(=O)N(c2ccc(Cl)cc2)C1)C1CC1 (stereo not drawn),/,/,-3.2%,/
C(=N\Nc1ccccc1)/c1ccc(N2CCOCC2)cc1,69.4*,48.5*,-9.3%,-13.3%
O=C(O)C=C1CCN(c2ncc(C(F)(F)F)cc2Cl)CC1,33.9,26.2*,-7.3%,-103.1%
CN(C)c1ccc(N2C(=O)CSC2=S)cc1,61.9*,19.3*,0.4%,21.6%
Cc1ccc(C(=O)NNC(=O)C2CCCN(c3ncccn3)C2)cc1 (stereo not drawn),-9.5,-2.1,-2.3%,2.8%
CCC(C(=O)OC)n1cnc2c(nnn2-c2ccc(F)cc2)c1=O (stereo not drawn),17.3,9.1*,-4.2%,-14.0%
Cc1nnc(NCc2n[nH]c(=O)c3ccccc23)c2ccccc12,-23.2,-6.4,-3.6%,15.3%[9.22 µM]
Oc1cccc2ccc(/C=C/c3cccs3)nc12,67.9*,35.8*,-18.5%,-207.7%
COc1ccc(NC(=S)NC(=O)/C=C/c2ccc(F)cc2)cc1,16.1,-1.8,0.0%,-0.2%
Cc1ccc(Cl)cc1NC(=S)N(Cc1ccccc1)Cc1cccnc1,-0.8,-2.2,-6.2%,-7.0%
COc1cc(SC)ccc1C(=O)N1CCN(S(=O)(=O)/C=C/c2ccccc2)CC1,/,/,-6.4%,/
SMILES,Shiga inhibitor,Cycloheximide cs,SARS PLP yeast,NS1 function inh
C[C@@H]1CCC(=O)N(CC[C@H](N=[N+]=[N-])c2ccccc2)CC1,19.6,12.3,-9.6%,-6.0%
CN(C)c1ccc(C(=O)c2ccc(N(C)C)cc2)cc1,40.0,17.4*,-14.2%,-5.7%
CCN(c1ccccc1)S(=O)(=O)c1ccc(Cl)c(NC(=O)CSc2n[nH]c(N)n2)c1,-14.5,-5.8,16.3%,8.1%
CC1(C)Oc2ccc(C(=O)N/N=C/c3ccc(O)cc3)cc2NC1=O,-4.5,-3.3,12.5%,1.2%
Cc1cc2ncn(-c3ncnc4sc5c(c34)CCC(C)C5)c2cc1C (stereo not drawn),-7.7,1.0,2.5%,?
N/C(=N\OC(=O)CCc1ccccc1)c1ccc(Br)cc1,71.1*,38.0*,1.9%,-3.1%
COc1ccc(C(=O)N=c2nc3ccccn3s2)cc1,74.4,37.6*,-5.5%,-11.2%
Cc1cccc(OCc2nc(-c3ccc(Br)o3)no2)c1,92.5*,12.8,0.6%,/
Clc1ccccc1-c1nc(-c2cccnc2)no1,83.4*,24.6*,/,-51.4%
CC(=O)N(Cc1ccccc1)Cc1cn(CCC#N)nc1-c1cccc([N+](=O)[O-])c1,-4.9,-3.2,0.7%,0.8%
c1ccc(CCCNc2ncccn2)cc1,+,32.1*,-17.5%,3.1%
